Test [1] can be described thus: NCI Yeast Anticancer Drug Screen. Data for the rad50 strain (AID 155).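 Also: 0% = growth of vehicle-only cultures of the same strain.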 Conditions: S. cerevisiae rad50 strain growth inhibition, stronger effect = higher value. Summed up:
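DNA repair mutant yeast, compound exposure, growth read-out; inhibition is taken relative to vehicle.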

A short description of test [2]: NCI Yeast Anticancer Drug Screen. Data for the mec2-1 strain (AID 157). Conditions: S. cerevisiae mec2-1 strain, stronger effect = higher value. An outline of the steps: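 Vehicle-treated cultures served as reference for growth inhibition of compound-exposed mec2-1 yeast.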
Test [3] is described as follows: NCI Yeast Anticancer Drug Screen. Data for the sgs1 mgt1 strain (AID 161).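 Also: 0% = growth of cultures given vehicle only.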 Particulars: S. cerevisiae sgs1 mgt1 strain, stronger effect = higher value. Summed up: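 Read-out: growth inhibition vs vehicle controls. Cells: mutant yeast strain deficient in DNA damage repair.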
Test [4] can be described thus: NCI Yeast Anticancer Drug Screen. Data for the cln2 rad14 strain (AID 165).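 Also: 0% = growth equal to vehicle treated cultures.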 Particulars: S. cerevisiae cln2 rad14 strain, stronger effect = higher value. Summed up:
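Each compound was tested on cln2 rad14 yeast. Inhibition of growth was calculated against vehicle-exposed controls.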

The nature of test [5]: NCI Yeast Anticancer Drug Screen. Data for the bub3 strain (AID 167). Particulars: S. cerevisiae bub3 mutant strain, stronger effect = higher value. An outline of the steps: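 In this screen, a yeast mutant lacking normal mitotic checkpoint function is challenged with compound. Relative growth versus vehicle gives the inhibition value.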
The nature of test [6]: NCI Yeast Anticancer Drug Screen. Data for the mlh1 rad18 strain (AID 175). Particulars: S. cerevisiae mlh1 rad18 strain growth inhibition, stronger effect = higher value. An outline of the steps: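 Vehicle-treated cultures served as the reference for growth inhibition in a yeast strain carrying DNA damage repair alterations exposed to each compound.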
Setting [7] is: at 5.0 µM (retest, dose inferred, filed as 0.5).
The mark [8] stands for this setting: at 50.0 µM (retest, dose inferred, filed as 5.0).

The panel holds about 79,000 compounds, 15% with a hit somewhere; the sample as a whole holds those more often. A number with no mark means an inactive call. The source made the active and inactive calls. Rule as the data show it: active = growth inhibition above about 70%; inactive = the rest.

As for `Cc1ccc2c(c1)[n+]([O-])c(N)n[n+]2[O-]`, the growth inhibition is 21% in test [1] (setting [7]); 61% in test [1] (setting [8]); 75.7% (active) in test [1] (at 50.0 µM); 1% in test [2] (setting [7]); 35% in test [2] (setting [8]); 48.4% in test [2] (at 50.0 µM). In addition, the growth inhibition in test [3] (setting [7]) was 17%; in test [3] (setting [8]), 43%; in test [3] (at 50.0 µM) it was 57.1%; in test [4] (setting [7]), 11%; in test [4] (setting [8]) it was 47%; in test [4] (at 50.0 µM) it was 40.2%. Moreover, the growth inhibition in test [5] (setting [7]) was -7%; in test [5] (setting [8]), 36%; in test [5] (at 50.0 µM), 43.1%; in test [6] (setting [7]) it was 20%; in test [6] (setting [8]) it was 64%; in test [6] (at 50.0 µM), 50.6%.
Take `CC(=O)Oc1ccccc1N(C(C)=O)S(=O)(=O)c1ccc(C)cc1`: the growth inhibition in test [1] (setting [7]) was 16%; in test [1] (setting [8]) it was 98% (active); in test [1] (at 50.0 µM) it was 95.7% (active); in test [2] (setting [7]) it was 12%; in test [2] (setting [8]), 99% (active); in test [2] (at 50.0 µM), 97.5% (active). Moreover, the growth inhibition in test [3] (setting [7]) was 11%; in test [3] (setting [8]), 99% (active); in test [3] (at 50.0 µM) it was 96.2% (active); in test [4] (setting [7]), 1%; in test [4] (setting [8]) it was 99% (active); in test [4] (at 50.0 µM), 98.5% (active). In addition, the growth inhibition in test [5] (setting [7]) was -2%; in test [5] (setting [8]), 99% (active); in test [5] (at 50.0 µM) it was 99.2% (active); in test [6] (setting [7]), 34%; in test [6] (setting [8]), 99% (active); in test [6] (at 50.0 µM), 98.8% (active).
On to `BrC1CCCCCC1`, for which the growth inhibition in test [1] (setting [7]) is 2%; in test [1] (setting [8]) it was 10%; in test [1] (at 50.0 µM), 51.9%; in test [2] (setting [7]), 3%; in test [2] (setting [8]), 16%; in test [2] (at 50.0 µM), 34.5%. Further, the growth inhibition in test [3] (setting [7]) is 1%; in test [3] (setting [8]) it was 22%; in test [3] (at 50.0 µM) it was 57.4%; in test [4] (setting [7]) it was 6%; in test [4] (setting [8]), 14%; in test [4] (at 50.0 µM) it was 27.4%. Further, the growth inhibition in test [5] (setting [7]) is 5%; in test [5] (setting [8]) it was 35%; in test [5] (at 50.0 µM), 37%; in test [6] (setting [7]), 6%; in test [6] (setting [8]) it was 24%; in test [6] (at 50.0 µM), 81.7% (active).
With `Cc1cc(N(CCOS(C)(=O)=O)CCOS(C)(=O)=O)ccc1C=Nc1ccccc1C(=O)O`, the growth inhibition was 7% in test [1] (setting [7]); 76% (active) in test [1] (setting [8]); 83.5% (active) in test [1] (at 50.0 µM); 15% in test [2] (setting [7]); 66% in test [2] (setting [8]); 74.3% (active) in test [2] (at 50.0 µM). Further, the growth inhibition in test [3] (setting [7]) is 4%; in test [3] (setting [8]), 62%; in test [3] (at 50.0 µM) it was 79.8% (active); in test [4] (setting [7]), 4%; in test [4] (setting [8]) it was 57%; in test [4] (at 50.0 µM), 68.2%. Also, the growth inhibition in test [5] (setting [7]) was -2%; in test [5] (setting [8]), 31%; in test [5] (at 50.0 µM), 38.5%; in test [6] (setting [7]) it was 28%; in test [6] (setting [8]), 91% (active); in test [6] (at 50.0 µM) it was 95.1% (active).
`O=C1COCC(=O)OCCOCCSCCOCCO1`: the growth inhibition was 5% in test [1] (setting [7]); 11% in test [1] (setting [8]); -4.6% in test [1] (at 50.0 µM); 0% in test [2] (setting [7]); 5% in test [2] (setting [8]); -1.2% in test [2] (at 50.0 µM). In addition, the growth inhibition was 1% in test [3] (setting [7]); 1% in test [3] (setting [8]); -7% in test [3] (at 50.0 µM); 4% in test [4] (setting [7]); 41% in test [4] (setting [8]); 37.2% in test [4] (at 50.0 µM). Besides, the growth inhibition in test [5] (setting [7]) is -4%; in test [5] (setting [8]), 4%; in test [5] (at 50.0 µM), 8.75%; in test [6] (setting [7]) it was 8%; in test [6] (setting [8]) it was 15%; in test [6] (at 50.0 µM) it was 7.75%.
On to `O=C1C2CCCC3CCCC(C(=O)N1O)C32` (stereo not given), for which the growth inhibition in test [1] (setting [7]) was 89% (active); in test [1] (setting [8]), 96% (active); in test [1] (at 50.0 µM), 91.9% (active); in test [2] (setting [7]), 90% (active); in test [2] (setting [8]), 98% (active); in test [2] (at 50.0 µM), 93% (active). Besides, the growth inhibition in test [3] (setting [7]) is 70% (active); in test [3] (setting [8]), 94% (active); in test [3] (at 50.0 µM), 93.5% (active); in test [4] (setting [7]) it was 52%; in test [4] (setting [8]) it was 69%; in test [4] (at 50.0 µM) it was 74.7% (active). The growth inhibition is 93% (active) in test [5] (setting [7]); 97% (active) in test [5] (setting [8]); 92% (active) in test [5] (at 50.0 µM); 87% (active) in test [6] (setting [7]); 97% (active) in test [6] (setting [8]); 90.3% (active) in test [6] (at 50.0 µM).
For the compound `CCO/C=C1/N=C(c2cc(Cl)cc([N+](=O)[O-])c2)OC1=O`, the growth inhibition was 4% in test [1] (setting [7]); -7% in test [1] (setting [8]); 11.7% in test [1] (at 50.0 µM); -2% in test [2] (setting [7]); 12% in test [2] (setting [8]); 1.3% in test [2] (at 50.0 µM). For the same compound, the growth inhibition in test [3] (setting [7]) is -15%; in test [3] (setting [8]), 2%; in test [3] (at 50.0 µM), 13.7%; in test [4] (setting [7]), 18%; in test [4] (setting [8]), 22%; in test [4] (at 50.0 µM), -60.5%. Moreover, the growth inhibition in test [5] (setting [7]) was 6%; in test [5] (setting [8]), 5%; in test [5] (at 50.0 µM), -8.75%; in test [6] (setting [7]), -15%; in test [6] (setting [8]), 6%; in test [6] (at 50.0 µM), 9.15%.
Consider `CCCCCCCCCCCCCC(=O)CBr`, for which the growth inhibition in test [1] (setting [7]) was 11%; in test [1] (setting [8]) it was 84% (active); in test [1] (at 50.0 µM), 87.5% (active); in test [2] (setting [7]), 4%; in test [2] (setting [8]), 85% (active); in test [2] (at 50.0 µM), 80.1% (active). The growth inhibition is 35% in test [3] (setting [7]); 99% (active) in test [3] (setting [8]); 84.5% (active) in test [3] (at 50.0 µM); 2% in test [4] (setting [7]); 68% in test [4] (setting [8]); 66.2% in test [4] (at 50.0 µM). The growth inhibition in test [5] (setting [7]) was 9%; in test [5] (setting [8]), 98% (active); in test [5] (at 50.0 µM), 85.8% (active); in test [6] (setting [7]), 5%; in test [6] (setting [8]), 90% (active); in test [6] (at 50.0 µM), 81.1% (active).
On to `CSc1nc(NC2OC(CO)C(O)C(O)C2O)c(Cl)c(=O)[nH]1` (stereo not given), for which the growth inhibition was -1% in test [1] (setting [7]); -1% in test [1] (setting [8]); 42.1% in test [1] (at 50.0 µM); 0% in test [2] (setting [7]); -1% in test [2] (setting [8]); 4.45% in test [2] (at 50.0 µM). Moreover, the growth inhibition is -2% in test [3] (setting [7]); 0% in test [3] (setting [8]); 12.4% in test [3] (at 50.0 µM); 1% in test [4] (setting [7]); -2% in test [4] (setting [8]); -3.85% in test [4] (at 50.0 µM). Further, the growth inhibition in test [5] (setting [7]) is -1%; in test [5] (setting [8]), 4%; in test [5] (at 50.0 µM), -1.4%; in test [6] (setting [7]), 2%; in test [6] (setting [8]) it was -1%; in test [6] (at 50.0 µM) it was 1.05%.
On to `Nc1nc(N)c(N=O)c(Nc2cccc(Br)c2)n1`, for which the growth inhibition in test [1] (setting [7]) is 57%; in test [1] (setting [8]) it was 98% (active); in test [1] (at 50.0 µM) it was 1.15%; in test [2] (setting [7]) it was 46%; in test [2] (setting [8]) it was 99% (active); in test [2] (at 50.0 µM), 13.8%. Further, the growth inhibition in test [3] (setting [7]) is 70% (active); in test [3] (setting [8]), 98% (active); in test [3] (at 50.0 µM), -6.85%; in test [4] (setting [7]), 48%; in test [4] (setting [8]), 98% (active); in test [4] (at 50.0 µM) it was 76.7% (active). Also, the growth inhibition was 50% in test [5] (setting [7]); 98% (active) in test [5] (setting [8]); 56.1% in test [5] (at 50.0 µM); 64% in test [6] (setting [7]); 98% (active) in test [6] (setting [8]); 5.05% in test [6] (at 50.0 µM).

The record behind these values is PubChem BioAssay (NCI).
